The record followed here is PubChem BioAssay (NCATS).

Molecules are shown by their SMILES. Records with an inconclusive call do not appear. The source made the active and inactive calls. Calls come from the whole dose curve.

This assay in a line: Primary qHTS to identify inhibitors of SARS-CoV-2 cell entry (AID 1645846). Note: nearly all actives have a fitted effect of over 45% in size. As to conditions: SARS-CoV-2 pseudovirus cell entry assay, luminescence; activity change, negative = inhibition: at 57.1 µM (top of the series) unless noted; series mostly up to 57.1 µM. Summed up: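 HEK293-ACE2 (Expi293F, stable hACE2), 1500 cells/well, o/n 37C; cpd 23 nL pin, 1 h; MLV-PP w/ SARS-CoV-2-S (Wuhan-Hu-1, Δ19 C-term); 48 h 37C; Bright-Glo luminescence; normalized vs S-PP and bald PP.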
As for `CN[C@@H]1[C@H](O)[C@H](NC)[C@H]2O[C@@]3(O)C(=O)C[C@@H](C)O[C@H]3O[C@@H]2[C@H]1O`, the call was inactive. With `CC[N+](C)(CC)CCOC(=O)C1c2ccccc2Oc2ccccc21`, the molecule was classed as inactive. For `NC(=O)NC(=O)Cc1ccccc1`, the outcome was inactive.

On to `CC(=O)N=c1sc(S(N)(=O)=O)nn1C`, for which the activity change, negative = inhibition is -31.8%. As to `CCc1oc2ccccc2c1C(=O)c1cc(I)c(O)c(I)c1`, the activity change, negative = inhibition is -21.9%.

Take `COc1ccc2c(c1)c(CC(=O)OC/C=C(\C)CC/C=C(\C)CCC=C(C)C)c(C)n2C(=O)c1ccc(Cl)cc1`: the result was inactive. On to `COCCOC(=O)C1=C(C)NC(C)=C(C(=O)OC(C)C)C1c1cccc([N+](=O)[O-])c1` (stereo unspecified), for which the activity change, negative = inhibition was -23.8%.

Turning to `CC(C(=O)O)c1cccc(Oc2ccccc2)c1` (stereo unspecified), the activity change, negative = inhibition was -1.5%. Turning to `CC(=O)OCC(COC(C)=O)OC(C)=O`, the activity change, negative = inhibition worked out at 0.643%. The same measure, in the same setting: in the case of `NCC[C@H](O)C(=O)N[C@@H]1C[C@H](N)[C@@H](O[C@H]2O[C@H](CN)[C@@H](O)[C@H](O)[C@@H]2O)[C@H](O)[C@@H]1O[C@H]1O[C@H](CO)[C@@H](O)[C@H](N)[C@@H]1O` it was -28% [at 0.702 µM]; in that of `CC(=O)OC(C)OC(=O)C(C)c1ccc(-c2ccccc2)c(F)c1` (stereo unspecified), -21.2%. As for `CC(N=C(NC#N)Nc1ccncc1)C(C)(C)C` (stereo unspecified), the activity change, negative = inhibition is -37.8%. Consider `NCc1ccc(S(N)(=O)=O)cc1`, for which the molecule was classed as inactive. `COc1cc(C(=O)NC2CCCNC2)cc(OC)c1OC` (stereo unspecified): the activity change, negative = inhibition was -15.8%. Take `Cc1c(N(C)CS(=O)(=O)O)c(=O)n(-c2ccccc2)n1C`: the activity change, negative = inhibition is 1.77%. As for `CC(=O)OCC(=O)[C@@]1(O)[C@H](OC(C)=O)C[C@H]2[C@@H]3CCC4=CC(=O)C=C[C@]4(C)[C@@]3(F)[C@@H](O)C[C@@]21C`, the molecule was classed as inactive.
